Data reported in PubChem BioAssay AID652283 (National Center for Advancing Translational Sciences (NCATS), 2013).
Records with an inconclusive call do not appear. Values without a mark were called inactive. Activity calls are given as the source filed them. Calls come from the whole dose curve; as a rule, active = well fitted inhibition curve with a large enough effect; inconclusive = small, poorly fitted or top-dose-only effect; inactive = no such curve, though single readings can be large or run the other way.

Experiment: qHTS Assay for Lipid Storage Modulators: COS7 Assay against Probe and Analogs
Conditions: COS7 lipid droplet area, BODIPY imaging, 18 h
Description: Storing lipids as a reservoir for energy or the anabolism of elementary metabolites is a common feature of probably all cells and is conserved from bacteria to humans. The universal cellular lipid storage organelle is the so-called lipid storage droplet (LD). Although ubiquitous, LDs share a simple structure composed of a hydrophobic core that harbors the storage lipids, which is shielded by a droplet-specific phospholipid monolayer to which proteins are attached. The current model of LD biogenesis involves an incorporation of the lipid core into the membrane leaflets of the endoplasmic reticulum (ER) followed by a subsequent budding-like maturation of a LD, which ultimately pinches off. Once released, LD volume can increase by localized lipogenesis or fusion of existing droplets. Storage lipids are re-mobilized enzymatically by lipase activity. Lipase regulation in the adipocyte is heavily studied and involves multiple components including catecholamine signaling, the LD-associated proteins Perilipin and comparative gene identification-58 (CGI-58) and at least two lipases named hormone sensitive lipase (HSL) and adipocyte triglyceride lipase (ATGL). LD regulation outside of the adipocyte is poorly understood and only few components are known. However, there is an urgent need to learn more about ectopic fat depots as mislocalized storage of lipids, for example in the liver or muscle, is an eminent health problem associated with insulin resistance or the metabolic syndrome. We developed a laser-scanning cytometer assay to enable 1,536-well screening and combined the results of the small molecules screen with an RNAi database based on lipid storage. In this assay we tested analogs of the probe against a mammalian cell line (COS7), to see if these small molecules could disrupt lipid storage. NIH Molecular Libraries Probe Production Centers Network [MLPCN] NIH Chemical Genomics Center [NCGC] MLPCN Grant: MH085686 Assay Submitter (PI): Mathias Beller, Max-Planck-Institut fur Biophysikalische Chemie
COS7 cells were obtained from ATCC (CRL-1651), 5500 cells/well were dispensed into Corning 96 well imaging plate (catalog # 3340), and cultured in 100 uL of 1:1 DMEM medium (PAA) contain 10% fetal bovine serum (FBS) for 24 hours at 37 degrees C, 95% humidity, and 5% CO2. The medium was exchanged for compound treatment. Compound treatment occurred in 150 microL serum reduced medium (5% FBS) and 0.2% DMSO in presence of 400 microM oleic acid for 17-18 h. Cells were then fixed (3.7 % formaldehyde in PBS, 5 min), permeabilized (0.1% Triton X100, 5 min) and washed three times with PBS. Lipid droplets (1:2000 BODIPY 493/503) and nuclei (1:1000 Hoechst 33342) were stained for 1h. Imaging was performed in a Zeiss Axiovert automatic microscope. Number of lipid droplet accumulated in […] cells were analyzed using visual examination of the microscopic images and additional quantification by image segmentation using Cell Profiler.
CCOc1ccc(CCNC(=O)c2cc3ncccc3n2Cc2cccc(C)c2)cc1OCC gave a max response of 6.92%. With CCOc1ccc(CCNC(=O)c2ccccc2)cc1OCC the max response was -7.94%. In the case of CCOc1ccc(CCNC(=O)c2cc3ccccc3n2Cc2cccc(C)c2)cc1OCC, the Potency is reported as 0.264 µM (active). Compound CCOc1ccc(CCNC(=O)c2cc3cccnc3n2Cc2cccc(C)c2)cc1OCC has a max response of 0%. In the case of CCOc1ccc(CCNC(=O)c2cc3sccc3n2Cc2ccc(F)cc2F)cc1OCC, the Potency is reported as 1.18 µM (active). CCOc1ccc(CCNC(=O)c2cc3ccncc3n2Cc2cccc(C)n2)cc1OCC showed a max response of -22.2%. For CCOc1ccc(CCNC(=O)c2cc3ncccc3n2Cc2cccc(C)n2)cc1OCC, the max response was -5.54%. For CCOc1ccc(CCNC(=O)c2cc3ccccc3n2CCN2CCOCC2)cc1OCC, the Potency was 5.26 µM (active). For CCOc1ccc(CCNC(=O)c2cc3ccccc3n2Cc2ccccn2)cc1OCC, the Potency was 1.66 µM (active). For CCOc1ccc(CCNC(=O)c2cc3cnccc3n2Cc2cccc(C)c2)cc1OCC, the max response was -13.8%. Work on CCOc1ccc(CCNC(=O)c2ccc(C(=O)c3ccccc3)cc2)cc1OCC yielded a max response of -5.7%. Compound CCOc1ccc(CCNC(=O)c2cc3ccncc3n2Cc2cccc(C)c2)cc1OCC has a max response of -1.73%. With CCOc1ccc(CCNC(=O)c2cc3cnccc3n2Cc2cccc(C)n2)cc1OCC the max response was -1.53%. In the case of CCOC(=O)C1CCN(C(=O)C2(NC(=O)Nc3ccccc3Cl)CCCC2)CC1, the Potency is reported as 5.87 µM (active). With CCOc1ccc(CCNC(=O)c2cc3ccccc3n2Cc2cccc(C)n2)cc1OCC the Potency was 0.59 µM (active).
